# Experimental data reported in PubChem BioAssay AID743449 (Broad Institute, 2014).
# Out of some 9,900 compounds screened, about 90 (0.9%) were called active. About 2% were inconclusive and are not listed. Only a selection was taken, and actives are over-represented in it overall. Unmarked numbers belong to inactive results.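 The calls were made as follows: active = mean normalized replicate activity at least 50 and at least half of replicates each reaching 50; inconclusive = only one of the two criteria met; inactive = neither criterion met.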
# Assay: YAP1 pathway inhibitors via CTGF transcript, primary screen, DLD1 colon cancer cells, RT-qPCR, single point (AID 743449);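 also: 0% = neutral control wells and 100% = dasatinib control wells; higher means stronger suppression of CTGF expression like dasatinib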
# Conditions: DLD1 CTGF mRNA qPCR, 24 h; at 12.5 µM; stronger effect = higher value
row,SMILES,inhibition
1,C[C@@H]1CN([C@@H](C)CO)C(=O)c2cccc(NC(=O)c3nc4ccccc4s3)c2O[C@@H]1CN(C)C(=O)Nc1ccc2c(c1)OCO2,13.9%
2,C[C@H](CO)N1C[C@H](C)[C@H](CN(C)Cc2cccnc2)Oc2ncc(-c3ccc(C#N)cc3)cc2C1=O,10.9%
3,CS(=O)(=O)N1CC(=O)N2[C@H](CO)[C@@H](c3ccc(C#Cc4ccc(F)cc4)cc3)[C@H]2C1,43.4%
4,COc1ccccc1C#Cc1ccc([C@@H]2[C@H]3CN(C(=O)C4CCC4)CCCCN3[C@H]2CO)cc1,14.7%
5,CC(C)[C@@H]1CC=CC[C@H](C)Oc2ccccc2C(=O)N(C)[C@@H](Cc2ccccc2)C(=O)N1 (mixture of isomers),15.6%
6,CNC[C@H]1OCc2ccccc2-c2ccccc2C(=O)N([C@H](C)CO)C[C@H]1C,-6.87%
7,CCCC#Cc1ccc2c(c1)O[C@@H](CN(C)Cc1ccccn1)[C@@H](C)CN([C@@H](C)CO)S2(=O)=O,-16.9%
8,CCCN1C[C@@H](C)[C@H](OC)CN(C)C(=O)c2cc(NS(=O)(=O)c3ccccc3)ccc2OC[C@@H]1C,-22.6%
9,CCCNC(=O)N(C)C[C@H]1[C@H](c2ccccc2)[C@@H](CO)N1C(=O)c1ccccc1,13.1%
10,O=C([C@H]1[C@H](CO)[C@H]2Cn3c(ccc(-c4ccc(F)cc4)c3=O)[C@H]2N1Cc1cocn1)N1CCCCC1,53.6% (active)
11,CN1C(=O)c2cc(NC(=O)c3cccc(Cl)c3)ccc2OC[C@H]2O[C@H](CC(=O)NC3CCCCC3)CC[C@H]21,-12.4%
12,C[C@@H]1CN([C@@H](C)CO)C(=O)c2ccccc2-c2ccccc2CO[C@@H]1CN(C)Cc1cccc2c1OCCCO2,14.7%
13,C[C@@H]1CN([C@@H](C)CO)C(=O)c2c(c3ccccc3n2C)-c2ccccc2CO[C@@H]1CN(C)Cc1cccc(C(F)(F)F)c1,-39%
14,CCNC(=O)c1cc2c(c(-c3cccc(-c4cncnc4)c3)n1)[C@H](CCO)N(C(C)=O)C2,-8.43%
15,COc1ccccc1C#Cc1ccc([C@H]2[C@H](CO)N3CCCCN(C(=O)C4CCC4)C[C@@H]23)cc1,68.7% (active)
16,Cc1cccc(S(=O)(=O)N2C[C@H](O)COC[C@@H]3O[C@@H](CC(=O)Nc4ccccc4)CC[C@H]32)c1,8.1%
17,C[C@@H]1CN([C@H](C)CO)C(=O)c2ccccc2-c2ccccc2CO[C@@H]1CN(C)C(=O)Nc1cccc(C(F)(F)F)c1,14.3%
18,CO[C@@H](CN(C)S(=O)(=O)c1ccc(C)cc1)[C@H](C)CN([C@@H](C)CO)S(=O)(=O)c1cccc(Cl)c1,78.9% (active)
19,COc1ccc2c3c(n(C)c2c1)[C@@H](CO)N(Cc1ccncc1)CC31CN(C(=O)C2CCCCC2)C1,2.18%
20,CC(C)(C)[S@](=O)N1Cc2cc(C(=O)NCCN3CCCC3)nc(-c3cccc(-c4ccc(C#N)cc4)c3)c2[C@@H]1CCO,29.4%

row,SMILES,inhibition
1,O=C(NCC1CC1)[C@H]1[C@H](CO)[C@H]2Cn3c(ccc(-c4cccnc4)c3=O)[C@H]2N1Cc1cocn1,-2.27%
2,COc1cccc(-c2ccc([C@H]3[C@H](C#N)N(C(=O)Cc4ccncc4)[C@H]3CO)cc2)c1,-33.7%
3,COCC(=O)N1CC[C@@H]2[C@H]1c1cc(C#Cc3ccc(F)cc3)ccc1N[C@@H]2CO,22.4%
4,COc1cccc(C#Cc2ccc3c(c2)O[C@@H](CN(C)C(=O)CN2CCOCC2)[C@@H](C)CN([C@@H](C)CO)S3(=O)=O)c1,50.7% (active)
5,O=C(Nc1ccccc1)[C@H]1[C@H](CO)[C@H]2Cn3c(cccc3=O)[C@@H]1N2C(=O)c1ccc(F)cc1,11.4%
6,COc1ccc(S(=O)(=O)N(C)C[C@@H]2Oc3c(NC(=O)c4nc5ccccc5s4)cccc3C(=O)N([C@@H](C)CO)C[C@@H]2C)cc1,34.9%
7,CC(=O)N1CCCCN2[C@@H](CO)[C@H](c3ccc(-c4ccccc4)cc3)[C@@H]2C1,62% (active)
8,CC(C)[C@@H]1CC=CC[C@@H](C)Oc2ccccc2C(=O)N(C)[C@H](Cc2ccccc2)C(=O)N1 (mixture of isomers),38.9%
9,O=C(CC1CC1)N1CC(=O)N2[C@H](C1)[C@H](c1ccc(C#Cc3cccc(F)c3)cc1)[C@@H]2CO,23.8%
10,C[C@@H]1CN([C@@H](C)CO)C(=O)CCCn2nncc2CO[C@@H]1CN(C)C(=O)c1cc(-c2ccccc2)on1,55.9% (active)
11,C[C@@H](NC(=O)C[C@H]1C=C[C@H](NS(=O)(=O)c2cccc(F)c2)[C@H](CO)O1)c1ccccc1,-23.7%
12,O=C(Nc1ccc2c(c1)[C@@H]1C[C@@H](CC(=O)N3CCc4ccccc4C3)O[C@H](CO)[C@@H]1O2)c1ccc2c(c1)OCO2,21.2%
13,Cc1noc(C)c1S(=O)(=O)N(C)C[C@H]1OCCCC[C@H](C)Oc2ccc(NC(=O)CCC(F)(F)F)cc2C(=O)N([C@@H](C)CO)C[C@@H]1C,8.01%
14,CO[C@@H]1CN(C)C(=O)c2ccc(NC(=O)c3nc4ccccc4s3)cc2OC[C@@H](C)N(Cc2cccnc2)C[C@H]1C,68.4% (active)
15,O=C(C[C@H]1C[C@@H]2c3cc(NC(=O)C4CCC4)ccc3O[C@@H]2[C@H](CO)O1)NC1CCCC1,-3.69%
16,CC(C)(C)[S@@](=O)N1Cc2cc(C(=O)NCCN3CCCC3)nc(-c3cccc(-c4ccc(C#N)cc4)c3)c2[C@H]1CCO,-8.4%
17,O=C(Nc1ccc2c(c1)[C@@H]1C[C@H](CC(=O)N3CCc4ccccc4C3)O[C@@H](CO)[C@@H]1O2)c1ccc2c(c1)OCO2,-4.94%
18,N#C[C@H]1[C@@H](c2ccccc2)[C@H](CO)N1C(=O)c1cc(Cl)cc(Cl)c1,26.8%
19,CCCC(=O)N1CC2(C1)CN(CC1CC1)[C@@H](CO)c1[nH]c3cc(OC)ccc3c12,-16.5%
20,O=C1C[C@H](c2ccccc2)C(=O)N[C@H](c2ccccc2)C/C=C\C[C@H](c2ccccc2)N1,-5.88%

row,SMILES,inhibition
1,COCC(=O)N1CC(=O)N2[C@H](CO)[C@H](c3ccc(C#CC4CC4)cc3)[C@@H]2C1,-14.5%
2,Cc1cccc(-c2ccc([C@H]3[C@@H](CO)N4CCCCN(S(=O)(=O)c5ccccc5F)C[C@@H]34)cc2)c1,-8.63%
3,COc1ccc(C#Cc2ccc3c(c2)[C@H]2[C@H](CCN2S(=O)(=O)c2ccccc2C)[C@@H](CO)N3C)cc1,-15.4%
4,O=C(C[C@H]1CC[C@H]2NC[C@H](O)COC[C@@H]2O1)N1CCc2ccccc2C1,1.25%
5,Cc1ccc(S(=O)(=O)N2CC[C@@H]3[C@@H](CO)Nc4ccc(-c5cccc(C(=O)N(C)C)c5)cc4[C@@H]32)cc1,4.93%
6,COCC(=O)N1[C@H](CO)[C@@H](c2ccccc2)C12CN(C(=O)c1ccccc1)C2,-0.941%
7,OC[C@@H]1[C@@H](c2ccc(-c3cccnc3)cc2)[C@H]2CN(Cc3ccccn3)CCCCN12,-1.92%
8,C[C@H]1CN([C@@H](C)CO)C(=O)c2cccc(NC(=O)c3ccc(-c4nccs4)cc3)c2O[C@@H]1CN(C)C(=O)Nc1ccc(C(F)(F)F)cc1,72.5% (active)
9,C[C@H](O)C#Cc1ccc([C@@H]2[C@H]3CN(C(=O)c4ccc5c(c4)OCO5)CCCCN3[C@H]2CO)cc1,-48.5%
10,CO[C@@H]1CN(C)C(=O)c2cc(NS(=O)(=O)c3ccccc3C)ccc2OC[C@@H](C)N(S(=O)(=O)c2ccccc2)C[C@H]1C,75.2% (active)
11,CO[C@H]1CN(C)C(=O)c2cc(NC(=O)Nc3ccccc3F)ccc2OC[C@H](C)N(CCC(F)(F)F)C[C@@H]1C,65.1% (active)
12,CCCN1C[C@H](C)[C@@H](OC)CN(C)C(=O)c2cc(NS(=O)(=O)c3ccccc3)ccc2OC[C@H]1C,2.69%
13,C[C@H]1CN([C@@H](C)CO)C(=O)c2ccccc2-c2ccccc2CO[C@H]1CN(C)Cc1cccc2c1OCCCO2,24%
14,C/C=C/c1ccc([C@@H]2[C@@H](C#N)N(c3nc(CC)cs3)[C@@H]2CO)cc1,44.5%
15,C/C=C/c1cccc(-c2nc(C(=O)N3CCCCC3)cc3c2[C@@H](CCO)N(C(=O)NC(C)C)C3)c1,-19.7%
16,COc1ccc2c3c(n(C)c2c1)[C@@H](CO)N(C(=O)Nc1ccc(F)cc1)CC31CCN(C(=O)c2ccc3c(c2)OCO3)CC1,8.8%
17,COc1ccc([C@H]2C/C=C\C[C@@H](c3ccc4c(c3)OCO4)NC(=O)[C@@H](c3ccccc3)CC(=O)N2)c(OC)c1,58.4% (active)
18,CNC[C@H]1Oc2c(NC(=O)Nc3cccc4ccccc34)cccc2C(=O)N([C@@H](C)CO)C[C@H]1C,-2.92%
19,CC(=O)N1C[C@@H]2N[C@H](C1)C2c1ccc(-c2ccccc2)cc1 (some centres undefined),-22.3%
